The values below come from PubChem BioAssay (NCI).

This is part of a sample that, as a whole, favours compounds with a hit. Of some 83,000 tested, about 20% had one in any assay.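 Assay: single dose, 48 h. Readout: percent growth (0 = no net growth; negative = cell death). Active: <10.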 Activity calls are given as the source filed them.

In the experiment the test system is T-47D breast. As to the kind of experiment: NCI-60 one-dose screen, 48 h (100 = growth as untreated, 0 = no growth, -100 = all killed). The settings on record: 10 µM unless noted.
On to `O=[N+]([O-])c1cccc(C2c3ccccc3Oc3ccccc32)c1`, for which the growth is 86.4% (inactive).
Consider `CCCCCCCC(=O)SCC/C=C/[C@@H]1CC(=O)NCc2nc(cs2)C2=N[C@@](C)(CS2)C(=O)N[C@@H](C(C)C)C(=O)N1`, for which the growth was -25.6% (active).
The result for `Cc1ccc(NC(=O)CN2CCOCC2)cc1Cl` reads 88.7% (inactive); that for `O=C(NOC1OC(CO)C(O)C(O)C1O)Nc1ccccc1` (stereo not drawn), 78.7% (inactive); that for `C=C1C(=O)O[C@H]2[C@H]1CC/C(COC(=O)c1ccc(C#N)cc1)=C\CC[C@@]1(C)O[C@@H]21`, -16.2% (active).
With `CN[C@@H](CCCNC(N)=NC/C=C(/C)CCC=C(C)C)C(=O)N(C)[C@@H](CCCNC(N)=NCC=C(C)C)C(=O)N[C@H](C)[C@H](OS(=O)(=O)O)c1ccc(OS(=O)(=O)O)c(COS(=O)(=O)O)c1`, the growth is 98.1% (inactive).
Regarding `C#CC(=O)/C=C/CCCCCCC#CC(=O)CCC(=O)C#CCCCCCC/C=C/C(=O)C#C`, the growth was 24.8% (inactive).
The result for `C#C[C@@]1(O)[C@@H](CO)O[C@@H](n2cc(Br)c3c(Cl)ccnc32)[C@@H]1O` reads -17.8% (active); that for `COc1cc(C(=O)N2CCN(C(=O)c3cc(OC)c(OCc4ccccc4)cc3N)CC2)c(N)cc1OCc1ccccc1`, 114% (inactive).
The figure for `c1ccc(CNCCN(CCNCc2ccccn2)Cc2ccc3ccccc3c2)nc1` is -4.67% (active); for `O=C(O)c1ccc2nc(-c3ccc(OCCCCCOc4ccc(-c5nc6ccc(C(=O)O)cc6[nH]5)cc4)cc3)[nH]c2c1` it is 51.2% (inactive).
The result for `COc1ccc(Cn2cc(COc3ccc4c5ccnc(C)c5n(CCCc5ccccc5)c4c3)nn2)cc1` reads 61.8% (inactive); that for `COc1ccc(Cl)cc1NC(=O)c1cc2c([nH]1)-c1nc(N)sc1CCC2`, 88.2% (inactive); that for `COc1cc2c(cc1OCCCCC(=O)Nc1ccc(-c3nc4ccccc4s3)cc1)N=C[C@@H]1CCCN1C2=O`, 14.7% (inactive).
`CC(C)(CCN=C(N)Nc1ccccn1)c1ccc(C(F)(F)F)cc1`: the growth was -29.7% (active).
The figure for `Cc1c(Cl)ccc2c(C(=O)Cl)cc(-c3ccccc3)nc12` is 90.9% (inactive); for `Cn1c(I)c(C#C[Si](C)(C)C)c(=O)[nH]c1=O` it is 21.9% (inactive); for `C#C[C@H](O)/C=C/CCCCCCC#C[C@H](O)CC[C@@H](O)C#CCCCCCC/C=C/[C@@H](O)C#C` it is 76% (inactive).
The figure for `COc1ccc(-c2nn(-c3ccc(NC(=O)c4cc(C(F)(F)F)cc(C(F)(F)F)c4)cc3)cc2-c2ccncc2)cc1Cl` is 52.9% (inactive).
Consider `COc1ccccc1C(OC(C)=O)OC(C)=O`, for which the growth was 95.3% (inactive).
The result for `CCc1c(C)c2cc3c(c(C)c2oc1=O)OCC(=O)N3` reads 58.6% (inactive).
With `CC(=O)Cc1cccnc1`, the growth was 96.2% (inactive).
The figure for `OCc1cn(-c2ccc(Cl)cc2)nc1-c1ccc(O)cc1` is 85.3% (inactive); for `CCCc1nn2c(CCC(=O)c3nc4ccc([N+](=O)[O-])cc4[nH]3)nnc2s1` it is 102% (inactive).
The figure for `O=C(CNc1cccnc1)Nc1ccc(C(=O)/C=C/c2ccc(Cl)cc2)cc1` is 89.9% (inactive); for `CC(=O)Nc1ccc(OC(=O)c2ccccc2O)cc1` it is 100% (inactive).
The figure for `CC(C)CNCC(O)COc1ccc(C(C)(C)c2ccc(OCC(O)CNCC(C)C)cc2)cc1` (stereo not drawn) is -31.3% (active).
For `CCCCCCCCCCCCCCCCCCNCc1ccc(Cl)cc1`, the growth is 9.34% (active).
Consider `Nc1nccc(=S)[nH]1`, for which the growth was 99.6% (inactive).
The result for `O=C(Nc1ccc(-n2ccc3c(NC(=O)c4ccccc4)ncnc32)cc1)Nc1cccc(Cl)c1Cl` reads 42.8% (inactive); that for `c1ccc2c(c1)Oc1cccnc1-n1nccc1-2`, 105% (inactive).
The result for `Nc1nc2ccc(CNc3ccc(C(=O)NC(CC(=O)O)C(=O)O)cc3)cc2c(=O)[nH]1` (stereo not drawn) reads 84.7% (inactive); that for `COc1cc(-c2nc3ccccc3s2)ccc1OCc1nc2n(n1)S(=O)(=O)c1ccccc1N2C`, 85.3% (inactive).
Consider `C=CC(C)(O)CCC1C(=C)CCC2C(C)(C)CCCC12C` (stereo not drawn), for which the growth is 99.4% (inactive).
Consider `COc1ccc(-c2cc3ccc(N(C)C)cc3nc2N)c(F)c1`, for which the growth was 24.3% (inactive).
Turning to `O=C(Nc1ccc(-n2ccc3c(NC(=O)c4ccccc4)ncnc32)cc1)Nc1ccc(Cl)c(Cl)c1`, the growth is 33.5% (inactive).
For `N#Cc1c(N)nc2c(c1N)C(c1ccc(Cl)cc1)C1=C(CCCC1=O)N2c1sc2c(c1C#N)CCCC2` (stereo not drawn), the growth is 96.8% (inactive).
The figure for `CCn1c(SC)nnc1-c1cc2c([nH]c3ccccc32)c(-c2cccc(O)c2)n1` is 10.8% (inactive).
